HT1080 IDH1KD tx: HT-1080 IDH1 knockdown cell toxicity (counter line) | Potency, µM (doses to about 46.1 µM), without a hit: top-dose activity, negative = toxicity, most hits filed as cytotoxic | actives 2% (n = 360,000) | HT-1080 IDH1 knockdown viability, ATP luminescence, 48 h | AID 686971;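 also: 0% = DMSO wells and -100% = cell-free medium wells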
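Using the IDH1-knockdown HT-1080 line run in the same batch and compound series as the NT line, viability after 48 h at 37 °C was determined by CellTiter-Glo luminescence and expressed as % activity.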
DT40 TDP1 no CPT: qHTS for Inhibitors of human tyrosyl-DNA phosphodiesterase 1 (TDP1): qHTS in cells in absence of CPT; actives 15% (n = 420,000); DT40 Tdp1-/- hTDP1 cells, no CPT, ATP luminescence, 48 h; Potency, µM (titrated, usually from 46.2 µM), without a hit: at the top dose activity change, negative = growth inhibition, usual class: inhibitors; AID 686978, 2013; also: % is scaled to controls: 0 for no effect and ±100 for the full control effect; nearly all actives have a fitted effect of over 55% in size
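DT40 Tdp1-/-;hTDP1 cells, no CPT (DMSO vehicle only), 400 cells/well; compounds pin-transferred; ≥48 hr, 37 °C; CellTiter-Glo 30 min RT dark, luminescence read.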
HT1080NT lethal: kills 2HG-producing HT-1080-NT fibrosarcoma cells | Potency, µM (top dose mostly 46.1 µM), for the others: at the highest dose activity, negative = less viability, most hits filed as cytotoxic | actives 1.6% (n = 360,000) | AID 686970 | HT-1080-NT fibrosarcoma viability, CellTiter-Glo ATP luminescence, 48 h;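 also: NT is the 2HG producing partner of a matched IDH1 knockdown line; 0% = DMSO-treated cells and -100% = media-only wells without cells; nearly all actives have a fitted effect of over 55% in size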
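Compounds were tested in concentration-response format on HT-1080-NT cells for 48 hours at 37 degrees C. Cell viability came from CellTiter-Glo luminescence; curves were classified by r2, response magnitude and activity.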
DT40 TDP1 CPT: growth inhibition of DT40 Tdp1-/-;hTDP1 cells with camptothecin (screen for TDP1 inhibitors); chicken DT40 Tdp1-/-;hTDP1 cells + 20 nM CPT, ATP luminescence, 48 h; Potency, µM (series often up to 46.2 µM), without a hit: at the highest dose activity change, negative = growth inhibition, hits mostly inhibitors; actives 12% (n = 420,000); also: % is scaled to controls: 0 for no effect and ±100 for the full control effect; nearly all actives have a fitted effect of over 55% in size
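Chicken DT40 Tdp1-/- cells stably complemented with human TDP1 were seeded at 400 cells/well in medium containing 20 nM camptothecin, exposed to pin-transferred compounds, and grown at 37 °C for at least 48 hr. Viability was read as ATP luminescence.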
HepG2 viability: HepG2 cytotoxicity, counter-screen for TGF-b inhibitors | HepG2 CAGA-GFP viability, ATP luminescence, 18 h | AID 588856 | actives 0.76% (n = 410,000) | Potency, µM (highest dose often 46.1 µM), for the others: at the highest dose activity change, negative = cytotoxicity, most hits filed as cytotoxic
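CellTiter-Glo luminescence gave cytotoxicity after 18 hours at 37 degrees C. The cells were HepG2 CAGA-GFP in 1% FBS DMEM, stimulated with 500 pg/mL TGF-beta after compound addition. %Activity was normalised to no-cell wells (complete cell-killing) and DMSO (no toxicity), and curves were fitted and classified.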
TGFb SMAD3 inh: blocks TGF-b signaling; AID 588855; actives 1.2% (n = 410,000); Potency, µM (highest dose often 46.1 µM), without a hit: top-dose activity, negative = inhibition, actives largely listed as inhibitors; HepG2 CAGA-GFP TGF-b/SMAD3 reporter, GFP fluorescence, 18 h; TGF-beta stimulated, 500 pg/mL final; also: % is scaled to controls: 0 for no effect and ±100 for the full control effect; nearly all actives have a fitted effect of over 65% in size
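Cell-based qHTS in HEPG2 carrying a CAGA-GFP Smad reporter; compounds added before 500 pg/mL final TGF-beta, 18 h incubation at 37 degrees C, GFP fluorescence quantified per cell by imaging cytometry.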
* = called active by the depositor; ? = inconclusive; nt = no result shown; [ ] = remark or other dose. An excerpt weighted towards active compounds, which were near 17% of everything screened. Calls follow the shape of the dose curve; as a rule, active = well fitted curve in the direction sought with a large enough effect; inconclusive = small, poorly fitted or top-dose-only effect, or another doubt; inactive = no such curve, though single readings can be large; an effect the other way counts as inactive or inconclusive. Potency is read from the fitted curve at half-maximal effect.

SMILES	HT1080 IDH1KD tx	DT40 TDP1 no CPT	HT1080NT lethal	DT40 TDP1 CPT	HepG2 viability	TGFb SMAD3 inh
CN(C)S(=O)(=O)c1ccc(Cl)c(NC(=O)COc2ccccc2[N+](=O)[O-])c1	8%	3.3µM*	-1%	?	1%	5%
COc1ccc(OC)c(C2C3=C(COC3=O)Nc3cc4c(cc32)OCO4)c1 (stereo not drawn)	0.52µM*	0.15µM*	0.65µM*	0.16µM*	1%	?
Cc1ccc(C(C)C)c(OCC(O)CN2CCc3ccccc3C2)c1 (stereo not drawn)	?	?	?	?	-43%	?
COC(=O)C1=CN(Cc2cccs2)C=C(C(=O)OC)C1c1cccc(Cl)c1	-23%	?	-8%	4%	10µM*	?
Cc1ccccc1C(=O)NCC(c1cccnc1)N1CCc2ccccc21 (stereo not drawn)	nt	18µM*	nt	?	-18%	?
O=C(Nc1cccc(-c2nnco2)c1)c1cccs1	20%	-25%	12%	2%	-19%	-10%
CCOC(=O)c1c(NC(=O)c2nn(CC)cc2Br)sc(C)c1C	3%	?	13%	16µM*	-15%	-14%
CCOc1ccc(CCNC(=O)c2ccc(-c3nc(CSc4ccc(C)cc4)c(C)o3)cc2)cc1	nt	-5%	nt	-2%	6%	-19%
Cc1ccc(C(=O)c2cc([N+](=O)[O-])ccc2N2CCCCC2)c(C)c1	?	0.65µM*	?	1µM*	-11%	?
Cn1c(NCc2ccc3occc3c2)nc2cc(-c3cccc(C(F)(F)F)c3)sc2c1=O	5%	-29%	13%	-18%	-38%	?
Cn1c(S(=O)(=O)c2ccc([N+](=O)[O-])cc2)nc(Br)c1Br	?	?	?	21µM*	-192%	?
O=C(O)c1ccccc1-c1ccccc1C(=O)NCc1cccc(C(F)(F)F)c1	11%	-5%	11%	2%	-39%	-11%
CC(C)CC(C(=O)O)N1C(=O)C2C3C=CC(C2C1=O)C1C(=O)N(C(CC(C)C)C(=O)O)C(=O)C31 (stereo not drawn)	15%	10%	21%	3%	1%	0%
COCCn1c(=O)c(-c2ccc(OC)cc2)nc2cnc(Nc3ccccc3)nc21	nt	15%	nt	21%	nt	nt
COc1ccc(CNC(=O)COc2cc3c(c4oc(=O)cc(C)c24)CCC(C)(C)O3)cc1	7%	?	9%	?	-16%	-26%
CCCCCCn1c(CNC(=O)c2ccccc2)nc2ccccc21	nt	?	nt	?	-25%	?
Cc1ccc(N2CCN(C(=O)C3CCN(S(=O)(=O)c4cccc5nsnc45)CC3)CC2C)cc1 (stereo not drawn)	9%	16µM*	26%	?	-21%	-18%
CCN(CC)CCCN1CC(=O)N2[C@@H](Cc3c([nH]c4ccccc34)C2(C)C)C1=O	0%	20%	2%	-5%	0%	0%
Cc1ccc2c(c1)CCCN2C(=O)CCc1nc2ccccc2c(=O)[nH]1	?	?	8.2µM*	0.46µM*	3%	-1%
Cc1ccc(-n2ncc3c(NCc4ccco4)ncnc32)cc1C	24%	8%	29%	10%	8%	3%
CSc1nc(C)nc(N/C=C(\C#N)S(=O)(=O)c2ccccc2Cl)n1	3%	-18%	2%	-1%	4%	12%
CC(C)(C)OC(=O)NCCc1nnc(S(=O)(=O)Cc2ccc(Cl)cc2Cl)o1	16µM*	2.6µM*	18µM*	1.6µM*	14µM*	10µM*
CCCCCCCCN1C(=O)[C@H](CC(=O)N2CCN(C(=O)C3CC3)CC2)C[C@@]2(C(=O)OCC)CCCC=C12	?	23µM*	?	23µM*	nt	nt
O=C(O)CCN1CCN(S(=O)(=O)c2ccc3ccccc3c2)CC1	8%	13%	2%	-1%	14%	1%
O=C(C1CCC(=O)N(C2CCCC2)C1)N1CCC(Oc2ccccc2Cl)CC1 (stereo not drawn)	-4%	?	0%	?	-7%	?
SMILES	HT1080 IDH1KD tx	DT40 TDP1 no CPT	HT1080NT lethal	DT40 TDP1 CPT	HepG2 viability	TGFb SMAD3 inh
Cc1sc2nc(CN3CCOCC3)[nH]c(=O)c2c1-c1ccccc1	12%	-17%	-3%	7%	4%	-11%
O=C(C[C@H]1C[C@H](C(=O)N2CCOCC2)[C@@]2(CCC3CCCC3)c3[nH]c4cc(-c5ccco5)ccc4c3CCN2C1=O)NCCCn1ccnc1	16µM*	?	?	?	-85%	?
COC(=O)C1=CN(Cc2cccs2)C=C(C(=O)OC)C1c1ccc(OC)cc1OC	-8%	?	-10%	-4%	13%	18%
CCN(CC)C(=O)c1ccc(S(=O)(=O)N2CCC(c3nc4ccccc4s3)CC2)cc1	-16%[9.24 µM]	10µM*	?	7.3µM*	-23%	-16%
CCC(=O)N1CCC1(C)C(=O)Nc1ncc(C)s1 (stereo not drawn)	15%	-3%	1%	-20%	-19%	3%
C/C(=N\NC(=O)c1ccccc1O)c1cccs1	?	23µM*	?	-12%	-44%	?
O=C(Nc1ccncc1)c1ccc(Br)cc1	2%	5.2µM*	3%	?	2%	6%
CCCCCCCCN1C(=O)[C@H](CC(=O)N2CCN(C(=O)OCC)CC2)C[C@@]2(C(=O)OC)CCCCC=C12	?	21µM*	?	?	nt	nt
CCCCCOC(=O)C1=C(C)Nc2nnnn2C1c1ccccc1Cl (stereo not drawn)	21µM*	21µM*	13µM*	?	-109%	?
C=CCN1C(=O)C(Cc2ccc(OCC)cc2)S/C1=N\N=C\c1cccs1 (stereo not drawn)	4%	?	6%	?	6%	2%
Cc1ccc2c(=O)cc(C(=O)NCCc3ccc(S(N)(=O)=O)cc3)oc2c1	2%	-1%	1%	-3%	-2%	-8%
COc1cccc(NC(=O)/C=C/c2ccco2)c1	-16%	?	-14%	-23%	-41%	-21%

Screening results: PubChem BioAssay, National Center for Advancing Translational Sciences (NCATS)
